In one experiment the target is POU1 (OCT1 POU domain) (human, UniProt P14859 260-458). Kind of experiment: EMSA-SELEX-seq; no BOB1; 20 mM Tris-HCl pH 7.6, 140 mM NaCl, 10% glycerol, 0.5 mM EDTA, 0.05% Triton X-100, 0.1 mg/mL BSA, 0.1 mg/mL poly(dI-dC), 5 mM DTT, room temperature, 20 min; high values mean tight binding. The settings on record: protein: recombinant; dsDNA, one strand shown. An outline of the steps:
(§1)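 After expression in E. coli BL21, tagged POU-domain proteins were purified under denaturing conditions and then renatured. Each binding reaction held 30 ng protein and 300 ng of a PCR-amplified double-stranded random 35-nt library in 20 μL Tris–HCl pH 7.6 binding buffer, with or without 28 ng coactivator protein, for 20 min at RT. Bands holding complexes were cut from native 6% PAGE, eluted and PCR-amplified across four rounds, and the output was Illumina-sequenced. The value given for binding preference is the share, in percent, of sequenced 8-mers fitting a motif pattern.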

In a further experiment the target is T1, POU2 (OCT2 POU domain) (human, UniProt P09086 175-386).
T1 sequence: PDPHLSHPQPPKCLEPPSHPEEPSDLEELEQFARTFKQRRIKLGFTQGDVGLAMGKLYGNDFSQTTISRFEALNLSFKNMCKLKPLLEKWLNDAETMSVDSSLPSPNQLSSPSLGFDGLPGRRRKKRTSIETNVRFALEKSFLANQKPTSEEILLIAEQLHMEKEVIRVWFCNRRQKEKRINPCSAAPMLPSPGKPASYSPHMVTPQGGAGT
Described as above. As to conditions: protein: recombinant; dsDNA, one strand shown. An outline of the steps:
as §1

Experiment [1] addresses POU1 (OCT1 POU domain);BOB1 (OBF1, OCA-B) (human;human, UniProt P14859;Q16633 260-458;1-256, |). Kind of experiment: EMSA-SELEX-seq; with BOB1 (ternary complex band); 20 mM Tris-HCl pH 7.6, 140 mM NaCl, 10% glycerol, 0.5 mM EDTA, 0.05% Triton X-100, 0.1 mg/mL BSA, 0.1 mg/mL poly(dI-dC), 5 mM DTT, room temperature, 20 min; high values mean tight binding. The settings on record: protein: recombinant;recombinant; copies: 1;1; dsDNA, one strand shown. The gist of the method: as §1
(In general: A gel shift assay detects complexes by their altered migration in electrophoresis.)

Experiment [2] concerns the target T2, POU2 (OCT2 POU domain);BOB1 (OBF1, OCA-B) (human;human, UniProt P09086;Q16633 175-386;1-256, |).
T2 sequence 1: T1 sequence
T2 sequence 2: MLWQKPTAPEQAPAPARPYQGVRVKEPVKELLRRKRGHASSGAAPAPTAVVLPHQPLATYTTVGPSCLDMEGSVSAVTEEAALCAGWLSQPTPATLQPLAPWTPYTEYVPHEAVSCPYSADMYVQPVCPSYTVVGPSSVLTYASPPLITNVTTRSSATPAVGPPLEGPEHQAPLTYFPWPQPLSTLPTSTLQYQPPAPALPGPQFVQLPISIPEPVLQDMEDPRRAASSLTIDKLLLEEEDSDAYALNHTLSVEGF
Described as above. As to conditions: protein: recombinant;recombinant; copies: 1;1; dsDNA, one strand shown. An outline of the steps: as §1

Sequence of POU1 (OCT1 POU domain) (P14859 260-458): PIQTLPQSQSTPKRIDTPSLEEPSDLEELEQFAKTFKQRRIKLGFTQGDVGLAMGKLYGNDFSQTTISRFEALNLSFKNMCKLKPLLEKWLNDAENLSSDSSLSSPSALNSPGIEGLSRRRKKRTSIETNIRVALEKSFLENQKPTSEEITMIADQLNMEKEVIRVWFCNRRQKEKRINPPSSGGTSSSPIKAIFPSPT

In the case of AGAACAAC, the binding signal is 0.0153 % of ANNNNAAN 8-mers in the experiment with POU1 (OCT1 POU domain), 0.0132 % of ANNNNAAN 8-mers in the experiment with POU2 (OCT2 POU domain), 0.0125 % of ANNNNAAN 8-mers in experiment [1] and 0.0239 % of ANNNNAAN 8-mers in experiment [2].

On to ACGGGAAG, for which the binding signal was 0.0332 % of ANNNNAAN 8-mers with POU1 (OCT1 POU domain), 0.0339 % of ANNNNAAN 8-mers in the experiment with POU2 (OCT2 POU domain), 0.0254 % of ANNNNAAN 8-mers in experiment [1] and 0.0347 % of ANNNNAAN 8-mers in experiment [2].

For AATTGAAG, the binding signal in the experiment with POU1 (OCT1 POU domain) is 0.069 % of ANNNNAAN 8-mers; with POU2 (OCT2 POU domain), 0.0725 % of ANNNNAAN 8-mers; in experiment [1], 0.0624 % of ANNNNAAN 8-mers; in experiment [2], 0.052 % of ANNNNAAN 8-mers.

ACTTGAAC: the binding signal with POU1 (OCT1 POU domain) is 0.0183 % of ANNNNAAN 8-mers; in the experiment with POU2 (OCT2 POU domain) it was 0.0207 % of ANNNNAAN 8-mers; in experiment [1], 0.018 % of ANNNNAAN 8-mers; in experiment [2] it was 0.0314 % of ANNNNAAN 8-mers.

In the case of AAGCTAAC, the binding signal with POU1 (OCT1 POU domain) was 0.0137 % of ANNNNAAN 8-mers; with POU2 (OCT2 POU domain) it was 0.0178 % of ANNNNAAN 8-mers; in experiment [1], 0.0191 % of ANNNNAAN 8-mers; in experiment [2], 0.0215 % of ANNNNAAN 8-mers.

In the case of ACCGAAAG, the binding signal is 0.0137 % of ANNNNAAN 8-mers with POU1 (OCT1 POU domain), 0.0144 % of ANNNNAAN 8-mers with POU2 (OCT2 POU domain), 0.0164 % of ANNNNAAN 8-mers in experiment [1] and 0.0149 % of ANNNNAAN 8-mers in experiment [2].

On to ATCTAAAA, for which the binding signal with POU1 (OCT1 POU domain) was 0.0564 % of ANNNNAAN 8-mers; with POU2 (OCT2 POU domain), 0.0524 % of ANNNNAAN 8-mers; in experiment [1], 0.0535 % of ANNNNAAN 8-mers; in experiment [2], 0.0669 % of ANNNNAAN 8-mers.

As for AGTAGAAG, the binding signal with POU1 (OCT1 POU domain) is 0.0404 % of ANNNNAAN 8-mers; with POU2 (OCT2 POU domain) it was 0.0391 % of ANNNNAAN 8-mers; in experiment [1], 0.0336 % of ANNNNAAN 8-mers; in experiment [2] it was 0.0297 % of ANNNNAAN 8-mers.

AACTGAAT: the binding signal with POU1 (OCT1 POU domain) was 0.0885 % of ANNNNAAN 8-mers; in the experiment with POU2 (OCT2 POU domain), 0.108 % of ANNNNAAN 8-mers; in experiment [1], 0.0562 % of ANNNNAAN 8-mers; in experiment [2], 0.0735 % of ANNNNAAN 8-mers.

As to AATTGAAT, the binding signal is 0.203 % of ANNNNAAN 8-mers in the experiment with POU1 (OCT1 POU domain), 0.238 % of ANNNNAAN 8-mers in the experiment with POU2 (OCT2 POU domain), 0.127 % of ANNNNAAN 8-mers in experiment [1] and 0.125 % of ANNNNAAN 8-mers in experiment [2].

As for AGTTAAAG, the binding signal in the experiment with POU1 (OCT1 POU domain) is 0.0545 % of ANNNNAAN 8-mers; with POU2 (OCT2 POU domain), 0.0564 % of ANNNNAAN 8-mers; in experiment [1], 0.064 % of ANNNNAAN 8-mers; in experiment [2] it was 0.0528 % of ANNNNAAN 8-mers.

AATCCAAT: the binding signal was 0.0507 % of ANNNNAAN 8-mers in the experiment with POU1 (OCT1 POU domain), 0.0552 % of ANNNNAAN 8-mers with POU2 (OCT2 POU domain), 0.0605 % of ANNNNAAN 8-mers in experiment [1] and 0.0504 % of ANNNNAAN 8-mers in experiment [2].

Take ACGGTAAG: the binding signal with POU1 (OCT1 POU domain) is 0.0351 % of ANNNNAAN 8-mers; with POU2 (OCT2 POU domain) it was 0.0311 % of ANNNNAAN 8-mers; in experiment [1] it was 0.0359 % of ANNNNAAN 8-mers; in experiment [2], 0.0413 % of ANNNNAAN 8-mers.

As to AAGCTAAG, the binding signal in the experiment with POU1 (OCT1 POU domain) is 0.0248 % of ANNNNAAN 8-mers; with POU2 (OCT2 POU domain), 0.0322 % of ANNNNAAN 8-mers; in experiment [1], 0.0187 % of ANNNNAAN 8-mers; in experiment [2], 0.0272 % of ANNNNAAN 8-mers.

As to AACAAAAC, the binding signal with POU1 (OCT1 POU domain) is 0.0587 % of ANNNNAAN 8-mers; in the experiment with POU2 (OCT2 POU domain) it was 0.0409 % of ANNNNAAN 8-mers; in experiment [1], 0.0987 % of ANNNNAAN 8-mers; in experiment [2], 0.0636 % of ANNNNAAN 8-mers.

Regarding ACCATAAA, the binding signal with POU1 (OCT1 POU domain) was 0.0625 % of ANNNNAAN 8-mers; with POU2 (OCT2 POU domain), 0.0662 % of ANNNNAAN 8-mers; in experiment [1], 0.0304 % of ANNNNAAN 8-mers; in experiment [2], 0.0264 % of ANNNNAAN 8-mers.

Regarding ACACAAAC, the binding signal with POU1 (OCT1 POU domain) was 0.0236 % of ANNNNAAN 8-mers; in the experiment with POU2 (OCT2 POU domain), 0.019 % of ANNNNAAN 8-mers; in experiment [1] it was 0.0398 % of ANNNNAAN 8-mers; in experiment [2], 0.0297 % of ANNNNAAN 8-mers.

ACAGAAAT: the binding signal was 0.0568 % of ANNNNAAN 8-mers with POU1 (OCT1 POU domain), 0.0633 % of ANNNNAAN 8-mers with POU2 (OCT2 POU domain), 0.0472 % of ANNNNAAN 8-mers in experiment [1] and 0.0504 % of ANNNNAAN 8-mers in experiment [2].

On to AACGCAAG, for which the binding signal in the experiment with POU1 (OCT1 POU domain) was 0.016 % of ANNNNAAN 8-mers; with POU2 (OCT2 POU domain) it was 0.0219 % of ANNNNAAN 8-mers; in experiment [1], 0.0222 % of ANNNNAAN 8-mers; in experiment [2], 0.0281 % of ANNNNAAN 8-mers.

Take AATGTAAG: the binding signal was 0.104 % of ANNNNAAN 8-mers with POU1 (OCT1 POU domain), 0.106 % of ANNNNAAN 8-mers with POU2 (OCT2 POU domain), 0.089 % of ANNNNAAN 8-mers in experiment [1] and 0.0958 % of ANNNNAAN 8-mers in experiment [2].

Take ACTGTAAA: the binding signal is 0.0404 % of ANNNNAAN 8-mers with POU1 (OCT1 POU domain), 0.042 % of ANNNNAAN 8-mers with POU2 (OCT2 POU domain), 0.0406 % of ANNNNAAN 8-mers in experiment [1] and 0.0388 % of ANNNNAAN 8-mers in experiment [2].

For ACTAAAAT, the binding signal with POU1 (OCT1 POU domain) was 0.0805 % of ANNNNAAN 8-mers; with POU2 (OCT2 POU domain) it was 0.0714 % of ANNNNAAN 8-mers; in experiment [1], 0.0663 % of ANNNNAAN 8-mers; in experiment [2], 0.0528 % of ANNNNAAN 8-mers.

For AGGTGAAA, the binding signal was 0.0587 % of ANNNNAAN 8-mers with POU1 (OCT1 POU domain), 0.0466 % of ANNNNAAN 8-mers with POU2 (OCT2 POU domain), 0.0601 % of ANNNNAAN 8-mers in experiment [1] and 0.0471 % of ANNNNAAN 8-mers in experiment [2].

As for AGAGGAAC, the binding signal with POU1 (OCT1 POU domain) was 0.0229 % of ANNNNAAN 8-mers; with POU2 (OCT2 POU domain), 0.0339 % of ANNNNAAN 8-mers; in experiment [1], 0.0234 % of ANNNNAAN 8-mers; in experiment [2], 0.0264 % of ANNNNAAN 8-mers.

For the sequence AGTCTAAC, the binding signal with POU1 (OCT1 POU domain) is 0.021 % of ANNNNAAN 8-mers; in the experiment with POU2 (OCT2 POU domain), 0.0207 % of ANNNNAAN 8-mers; in experiment [1], 0.0199 % of ANNNNAAN 8-mers; in experiment [2], 0.0231 % of ANNNNAAN 8-mers.

As to AACAGAAG, the binding signal is 0.0244 % of ANNNNAAN 8-mers with POU1 (OCT1 POU domain), 0.0339 % of ANNNNAAN 8-mers with POU2 (OCT2 POU domain), 0.0273 % of ANNNNAAN 8-mers in experiment [1] and 0.0297 % of ANNNNAAN 8-mers in experiment [2].

On to AACAGAAT, for which the binding signal with POU1 (OCT1 POU domain) was 0.0645 % of ANNNNAAN 8-mers; in the experiment with POU2 (OCT2 POU domain), 0.0679 % of ANNNNAAN 8-mers; in experiment [1], 0.0507 % of ANNNNAAN 8-mers; in experiment [2], 0.0594 % of ANNNNAAN 8-mers.

For the sequence ATGAGAAG, the binding signal in the experiment with POU1 (OCT1 POU domain) was 0.0709 % of ANNNNAAN 8-mers; with POU2 (OCT2 POU domain), 0.088 % of ANNNNAAN 8-mers; in experiment [1], 0.0652 % of ANNNNAAN 8-mers; in experiment [2] it was 0.0553 % of ANNNNAAN 8-mers.

Turning to AATTAAAA, the binding signal with POU1 (OCT1 POU domain) was 0.364 % of ANNNNAAN 8-mers; with POU2 (OCT2 POU domain), 0.399 % of ANNNNAAN 8-mers; in experiment [1], 0.156 % of ANNNNAAN 8-mers; in experiment [2] it was 0.151 % of ANNNNAAN 8-mers.

With ACGTCAAT, the binding signal is 0.0339 % of ANNNNAAN 8-mers in the experiment with POU1 (OCT1 POU domain), 0.0426 % of ANNNNAAN 8-mers with POU2 (OCT2 POU domain), 0.0269 % of ANNNNAAN 8-mers in experiment [1] and 0.0322 % of ANNNNAAN 8-mers in experiment [2].
